Data from ChEMBL document CHEMBL4513216, “Probing the Open Global Health Chemical Diversity Library for Multistage-Active Starting Points for Next-Generation Antimalarials” (ACS Infect Dis, 2020).
Among all 69,000 compounds or so, about 8,600 (12%) showed an effect of 50% or more. The entries come from a sample that favours strong results as a whole.

These compounds were tested on Plasmodium berghei (assay: Screen against P. berghei liver stage (PbLuc), transformed with Luciferase, at 10uM). Conditions: tested at 10 uM.
Format: functional, HepG2
Compound `COc1ccc(OC)c(C2CC(=O)Nc3nc(N4CCOCC4)sc32)c1` (centres undefined) has an INHIBITION of 7.66%. Compound `CC(=O)N1CCOC2(CCN(C(=O)C3CC3)CC2)C1` has an INHIBITION of 85.6%. Compound `O=c1c2sccc2nc2n1CCN(Cc1ccccc1C(F)(F)F)CC2` has an INHIBITION of 92.9%. `Cn1nnc2c1CCN(Cc1ccco1)C2COCc1ccccc1` (centres undefined) gave an INHIBITION of -48.4%. In the case of `COc1ncccc1CNCc1cnc(N2CCOCC2)nc1`, the INHIBITION was -65%. `CCOCCCNC(=O)CN(c1ccc(C)c(C)c1)S(C)(=O)=O` showed an INHIBITION of 18.4%. For `CC(C(=O)Nc1ccnn1C(C)C)N1CCc2nn(C)c(=O)cc2C1` (centres undefined), the INHIBITION was 1.98%. Work on `Cc1cc(-c2cnn(CCNC(=O)c3cc[nH]n3)c2C2CC2)on1` yielded an INHIBITION of 18.9%. `CN(CC(=O)Nc1ccncc1)C1CCCN(c2cccnn2)C1` (centres undefined) showed an INHIBITION of 4.52%. Work on `CN(C)CC1CN(C(=O)CCc2ccccc2)Cc2nccn2C1` (centres undefined) yielded an INHIBITION of -41.8%. `O=C(Nc1cccc(N2CCOCC2)c1)N[C@H](CO)c1ccccc1` gave an INHIBITION of 51.8%. `CCn1c(SCC(N)=O)nnc1C(C)NC(=O)c1ccc(Cl)cc1` (centres undefined) showed an INHIBITION of 31.6%. For `CCOc1c(F)cccc1C(=O)N(CC)C(C)c1cccnc1` (centres undefined), the INHIBITION was 43.1%. For `Nc1ccnc(N2CCC(c3nccn3CC3CC3)CC2)n1`, the INHIBITION was -16.3%. `COc1coc(CN2CCCC(CCc3ccccc3F)C2)cc1=O` (centres undefined) gave an INHIBITION of 60.4%. `CCCNCc1cn(C)nc1-c1cccnc1` gave an INHIBITION of 2.74%. `O=C(c1ncc(F)cc1F)N1CCC(c2ncc[nH]2)CC1` gave an INHIBITION of 29.4%. Compound `Cc1cnn(Cc2cc(F)ccc2F)c1NC(=O)C1CCOCC1` has an INHIBITION of 72.3%. Work on `c1cncc(N2CCCn3nnc(CN4CCCCC4)c3C2)c1` yielded an INHIBITION of 70.3%. `CN(CCC(O)c1ccccc1)Cc1nc(-c2ccccc2)no1` (centres undefined) gave an INHIBITION of 62.9%. For `NCCCC(=O)N1CCC2(CC1)CN(C(=O)c1ccc(Cl)cc1)CCO2`, the INHIBITION was 4.35%. For `CCS(=O)(=O)NCC(=O)NC1(C)CCc2ccccc2C1` (centres undefined), the INHIBITION was -9.39%. `O=C(CSc1nncs1)N1CCN(Cc2ccc(Cl)cc2)CC1` showed an INHIBITION of 87.2%. Work on `Cc1cnn(CC2CCCN2C(=O)c2csc(C3CC3)n2)c1` (centres undefined) yielded an INHIBITION of -23.9%. `c1cncc(-c2noc(CNc3ncnc4c3CCNCC4)n2)c1` showed an INHIBITION of 8.74%. `c1ccc2ncc(CC3CCNC3)cc2c1` (centres undefined) gave an INHIBITION of 35%. `CC(CCN(C)C)NC(=O)c1cccc(C(F)(F)F)c1F` (centres undefined) gave an INHIBITION of 66.5%. `CCOC(=O)C1(NCC(=O)Nc2cc(C)ccc2OC)CCCC1` gave an INHIBITION of -35%. In the case of `Cc1cc(CN2CCN(C(=O)NCc3ccc(C)s3)CC2)on1`, the INHIBITION was -24.2%. With `Cn1cc(N2CC3(CCN(CC4CCOCC4)CC3)OCC2=O)cn1` the INHIBITION was -24.5%. With `Cc1nccn1-c1cccc(C2CCCN(C3CCCCC3)C2)n1` (centres undefined) the INHIBITION was 11.4%. `CCOc1ncccc1C(=O)N1CCCC(n2nc(C)cc2C)C1` (centres undefined) was tested, and the INHIBITION was 0.0996%. Compound `CCN1CCCN(C(=O)c2ccc(NC(=O)CC(C)C)c(C)c2)CC1` has an INHIBITION of 76.6%. Work on `CN(C)C(=O)[C@@H]1CCO[C@@H]2CCN(Cc3ccc4c(c3)OCO4)C[C@@H]21` yielded an INHIBITION of 10.8%. With `CC(C)C(CNC(=O)NCc1cc[nH]n1)N1CCOCC1` (centres undefined) the INHIBITION was -1.6%. `CCN1CCN(C(=O)Cn2nc(C(F)(F)F)c(Br)c2C2CC2)CC1` showed an INHIBITION of 30.8%. In the case of `Cc1nc(CN2CCCC(c3cc(C(N)=O)[nH]n3)C2)oc1C` (centres undefined), the INHIBITION was -0.113%. With `O=C(NC1CCC1)[C@H]1C[C@H]2CN(C(=O)Nc3ccc(F)cc3)C[C@@H]1O2` the INHIBITION was 1.9%. `CN(C)CCCN(Cc1ccco1)Cc1ccnn1C1CCCCO1` (centres undefined) showed an INHIBITION of -0.232%. Compound `O=C(c1cscn1)N1C[C@H]2CCCC(OCc3cccnc3)[C@H]2C1` (some centres undefined) has an INHIBITION of 4.2%. `C[C@@H]1CN(Cc2nc(Cc3ccccc3F)no2)C[C@H](C)O1` was tested, and the INHIBITION was 3.93%. `CCSc1nnc(CCNC(=O)OC(C)(C)C)o1` showed an INHIBITION of -17.3%. `CCc1nnc(C(C)N2CCc3cncnc3C2)o1` (centres undefined) was tested, and the INHIBITION was 2.43%. Compound `COc1cc(CNCc2ccnc(N3CCOCC3)c2)cc(OC)c1` has an INHIBITION of 19.2%. With `Cc1nc2c(c(=O)[nH]1)CCN(Cc1ccc3c(c1)CCCN3C)C2` the INHIBITION was 31.6%. With `COc1ccc(-c2nnc(SC(C)C(N)=O)[nH]2)c(OC)c1` (centres undefined) the INHIBITION was 18.3%. Compound `COc1ncccc1NC(=O)C1CCOCC1` has an INHIBITION of 43.3%. `Cc1ccc(N2CC3(CCN(Cc4nccn4C)C3)CC2=O)s1` (centres undefined) gave an INHIBITION of 15.9%. `COc1ccc(CC(=O)NC2(C#N)CCOCC2)c(Cl)c1` showed an INHIBITION of -8.4%. For `CN(C)c1nc2c(c(=O)[nH]1)CCN(C(=O)c1c[nH]c(=O)c(Cl)c1)C2`, the INHIBITION was 51.1%. Compound `N#Cc1ccnc(N2CCN(C(=O)NC3CCS(=O)(=O)C3)CC2)c1` (centres undefined) has an INHIBITION of -19.9%. For `Cc1ccc(C(=O)NCCC2CN(C3CCCC3)CCO2)c(C)c1` (centres undefined), the INHIBITION was 66.8%. Work on `Cc1csc([C@@H]2C[C@H]3CN(c4ncc(F)cn4)C[C@H]3O2)n1` yielded an INHIBITION of 22.6%. For `CC(C)Sc1ncccc1C(=O)NCc1ccc(CS(C)(=O)=O)cc1`, the INHIBITION was 14.4%.
